# Records with an inconclusive call do not appear. Entries that show only a call come without a potency. Activity calls are given as the source filed them. Calls come from the whole dose curve; as a rule, active = well fitted cell-killing curve with a large enough effect; inconclusive = small, poorly fitted or top-dose-only effect; inactive = flat fitted curve, though single readings scatter.
# Test: Cellular viability qHTS for adrenocortical cancer (ACC) cell line NCI-H295R (AID 1963990); note: nearly all actives have a fitted effect of over 60% in size
# Conditions: CellTiter-Glo ATP luminescence, 48 h; series mostly up to 46.1 µM
# How it was run: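 Viability of NCI-H295R after 48 h of treatment (final up to 46 uM) measured through cellular ATP luminescence.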
# Potency is the fitted concentration of half-maximal effect.
row,Compound,Potency
1,CCNCc1nc2c(N)nc3ccccc3c2n1CC(C)(C)O,inactive
2,Oc1c(I)cc(Cl)c2cccnc12,14.6 µM (active)
3,CCCC(=O)O[C@]1(C(=O)COC(=O)CC)CC[C@H]2[C@@H]3CCC4=CC(=O)CC[C@]4(C)[C@H]3[C@@H](O)C[C@@]21C,inactive
4,OC[C@]1(O)OC[C@@H](O)[C@H](O)[C@@H]1O,inactive
5,O=C(NCC(=O)N1CC[C@H](NC2CCC(O)(c3ccc(-c4ncccn4)cn3)CC2)C1)c1cccc(C(F)(F)F)c1 (some centres not stated),inactive
6,CNc1nc(C)nc(N[C@H]2CCC[C@@H](C(=O)NCc3ccc(C#N)cc3C(F)(F)F)C2)n1,inactive
7,C[C@H](CN1CCCC1)C(=O)c1ccc(C(F)(F)F)cc1,inactive
8,Nc1nc(N)c2nc(-c3ccccc3)c(N)nc2n1,4.61 µM (active)
9,CCOC(CN1CCN(CC(C)C(=O)c2ccccc2)CC1)c1ccccc1 (configuration not stated),inactive
10,Oc1c(I)cc(I)c2cccnc12,3.66 µM (active)
11,CO/N=C(/C(=O)N[C@@H]1C(=O)N2C(C(=O)O)=C(Cn3nnc(C)n3)CS[C@H]12)c1csc(N)n1,inactive
12,CCOC(N)=O,inactive
